According to PubChem BioAssay AID1645849 (National Center for Advancing Translational Sciences (NCATS), 2021):
Inconclusive results are not listed. Where a call stands in place of a potency, no number is given. Activity calls are given as the source filed them. The call rests on the fitted dose curve; in most records, active means well fitted inhibition curve with a large enough effect in the repeat runs; inconclusive means weak or mixed curves; inactive means no such curve, though single readings can be large or run the other way.

Experiment: Comparison of Janus kinase inhibitors to block the type I interferon pathway in human skeletal muscle cells: JAK inhibition assay
Source text: Assay Submitter: Travis B. Kinder Ph.D.
National Center for Advancing Translational Sciences (NCATS)
The family of Janus kinases (JAK1, JAK2, JAK3, TYK2) mediate signal transduction from cytokine receptors through phosphorylation and activation of intracellular signaling pathways and transcription factors. Small molecule antagonists of JAKs (jakinibs) have been developed with varying selectivity for the use in malignancies and immune regulation. […] We have assayed a library of 48 jakinibs for their ability to inhibit the JAK1/TYK2-dependent type I interferon (IFN) - major histocompatibility complex (MHC) class I pathway in human skeletal muscle cells genome-engineered to fuse a pro-luminescent HiBiT peptide to endogenous MHC class I.
The assay utilized CRISPR/Cas9 genome-engineered immortalized human myoblasts, C25cl48, where a pro-luminescent reporter HiBit was fused to the C-terminus of endogenous MHC class I allele HLA-B*08:01 (HLA-B HiBit myoblasts) (Kinder et al., 2020). […] After 24 hrs of treatment, cells were assayed by Nano-Glo HiBiT Lytic Detection System (Promega) and luminescence measured by a ViewLux 1430 Ultra HTS (Perkin Elmer). […]
7; Detector; 5 sec; Measure luminescence with ViewLux 1430 Ultra HTS (Perkin Elmer). […]

Structure (SMILES) | Potency
CC(C)(O)/C=C\C(=O)[C@](C)(O)[C@H]1[C@H](O)C[C@]2(C)[C@@H]3CC=C4[C@@H](C=C(O)C(=O)C4(C)C)[C@]3(C)C(=O)C[C@@]12C | 5.65 µM (active)
CC1CCCCCC(=O)c2c(O)cc(O)cc2CC(=O)O1 (configuration not stated) | inactive
